# Only a sample is shown.
# aSyn UTR act – Activators via SNCA 5'UTR binding, MLPCN; alpha-synuclein 5'UTR reporter, activators screen; activity score, % (tested at 7.5 µM), hits read low; 7.1% of 300,000 active; in the data active = activity score below about -60%
# The depositor's hits bear a star.
SMILES,aSyn UTR act
COc1cccc(OCc2nnc(-c3cccs3)o2)c1,-142*
COc1cccc(-c2nc(-c3ccncc3)no2)c1,-114*
N#Cc1cc2c(N)c(C(=O)Nc3ccccc3)sc2nc1N,-124*
Cn1c(SCC(=O)c2ccc(F)cc2)nnc1-c1cnccn1,-63*
Cn1nnnc1SCC(=O)c1ccc2c(c1)OCCO2,-67*
Nc1c(C(=O)Nc2cccc(C(=O)O)c2)sc2nc3c(cc12)CCCC3,77
Cc1ccc(C)c(NC(=S)NC(NC(=O)Cc2cccc3ccccc23)C(Cl)(Cl)Cl)c1 (centres undefined),112
CC(C)n1c(CN(C)Cc2ccccc2)nc2c1c(=O)n(C)c(=O)n2C,64
CNCc1cc(Cl)cc(OC)c1OC(C)C,-81*
COc1cc(/C=C/c2ccc3cccc(O)c3n2)cc(Br)c1OC,-81*
Cc1cccc(NC(=O)c2sc3nc(-c4ccccc4)cn3c2C)n1,-124*
O=c1[nH]c2ccccc2nc1/C=C/c1ccccc1,-165*
Cc1ccc(-c2nnc(/C=C/c3ccccc3)o2)cc1,-136*
COc1nc(-c2ccccc2)ccc1-c1noc(-c2ccccc2F)n1,-109*
COc1ccc(C(=O)NC(=S)Nc2nc(C)cc(C)n2)cc1Br,-77*
Cc1nn(Cc2ccccc2Cl)c2sc(C(=O)NCCCn3ccnc3)cc12,-105*
CC(=O)N(C)c1ccc(N=Nc2c(C)[nH]n(C(N)=S)c2=O)cc1,-112*
O=C(O)c1ccc(-c2noc(-c3ccc(F)cc3)n2)cc1,-93*
O=C(N/N=C/c1cc([N+](=O)[O-])ccc1Cl)c1cnccn1,81
O=C(/C=C/c1ccccc1Cl)NNC(=O)c1cccs1,-83*
COc1ccc2sc(NC(C)=O)nc2c1,-119*
Cc1ccc(N/C(=C\C(=O)c2ccccc2)C(=O)O)cc1,-158*
COC(=O)C1C(=O)C=C(Nc2ccc(F)cc2F)CC1c1ccccc1 (centres undefined),-114*
COc1cc(NC(=O)c2cccs2)ccc1NC(=O)c1ccco1,-149*
O=c1c2ccccc2nc(SCc2nc3ccccc3s2)n1CCCO,-182*
SMILES,aSyn UTR act
O=C(Nc1nc(-c2ccccn2)cs1)c1cc(Cl)ccc1[N+](=O)[O-],116
Cc1cccc(-c2cc3nc4c(c(N5CCOCC5)n3n2)CCCC4)c1,-114*
Cc1ccc(NC(=S)NNC(=O)c2ccco2)cc1,-74*
Cc1cc2c(C)cc(=O)[nH]c2cc1NC(=O)CCl,-70*
CCCc1cc(C(=O)NCC(C)C)no1,-106*
CC(=O)c1sc(NC(=O)c2ccc(Br)o2)nc1C,-77*
C=COCCNC(=O)Nc1ccc(Cl)c(Cl)c1,-127*
Cc1ccc2nc(NC(=O)CSCC(=O)OCC(=O)c3ccccc3)sc2c1,62
Cc1ccc(SCCN2CCC(C)CCC2=O)cc1 (centres undefined),-153*
NC(=O)c1c(NC(=O)c2cccnc2)sc2c1CCCCC2,-177*
Cc1nn(-c2ccccc2)c2c1C(O)n1c(nc3ccccc31)S2 (centres undefined),-67*
O=C(COc1ccccc1-c1ccccc1)N/N=C/c1cccc2ccccc12,75
O=C1/C(=C/c2cccnc2)Oc2cc(OS(=O)(=O)c3ccccc3)ccc21,-82*
Nc1nc2ccccc2n1/N=C/c1ccc([N+](=O)[O-])s1,83
O=C(Nc1cccc(C(F)(F)F)c1)c1cnc2n(c1=O)CCS2,-108*
Cc1ccc(Nc2nc3ccccc3c(=O)[nH]2)cc1C,-195*
O=C(NCCN1CCOCC1)c1cc(-c2ccccc2)on1,-130*
CC(=O)Nc1nc(-c2ccc(Cl)cc2)nc(C)c1C(C)=O,-111*
O=C(N/N=C/c1ccc([N+](=O)[O-])s1)c1ccccc1,68
CCOC(=O)c1sc(N)c(C(=O)OCC)c1C,-65*
O=[N+]([O-])/C=C/c1cn(Cc2ccc(Cl)cc2)c2ccccc12,65
O=C(N/N=C/c1ccc(-c2ccccc2[N+](=O)[O-])o1)[C@H]1C[C@@H]1c1ccccc1,-79*
O=C(Nc1ccc(CN2CCOCC2)cc1)c1ccccc1F,-76*
O=[N+]([O-])c1ccccc1OCCCn1cnc2ccccc21,-100*
O=C(COC(=O)c1ccc[nH]c1=O)NCCc1ccc(Cl)cc1Cl,-98*
SMILES,aSyn UTR act
O=C(O)c1ccc(-c2nc(-c3ccc(Cl)c(Cl)c3)cs2)cc1,-100*
O=C(NCCC1=CCCCC1)c1cnc2n(c1=O)CCS2,-108*
CSc1ccc(/C=N/NC(=O)c2cccs2)cc1,-185*
Cc1ccc(CC(=O)NCc2ccc(Cl)cc2)cc1,-76*
O=C1C(Cl)=C(Nc2ccccc2)C(=O)c2ccccc21,-190*
O=[N+]([O-])c1cccc(-c2cn3ccccc3n2)c1,-93*
C/C(=N\NC(=O)c1ccccc1)c1ccccc1Br,-102*
CCOc1ccccc1-c1nn2c(Cc3ccccc3)nnc2s1,-66*
O=C(c1ccco1)n1c(=S)nc2ccccn21,-172*
COc1ccc(CC(=O)O/N=C(\N)c2ccc(OC)cc2)cc1,-86*
COc1ccc(-c2ccc3oc(-c4ccsc4)cc3c2)cc1,-140*
CC(C)NCC(O)Cn1c2c(c3ccccc31)CCc1c-2cnn1-c1ccccc1 (centres undefined),108
O=C(/C=C/c1ccc(Cl)c(Cl)c1)N1CCc2ccccc21,-241*
COc1ccc(NC(=O)c2cc(C)on2)cc1,-106*
C=CCSc1nnc(-c2ccc([N+](=O)[O-])cc2)o1,-140*
O=S(=O)(c1ccccc1)n1nc(-c2ccccc2)nc1NCc1ccco1,-65*
Cc1ccc2nsnc2c1S(=O)(=O)N(CCO)Cc1cc2cc3c(cc2[nH]c1=O)OCCO3,-90*
CCOc1ccc(NC(=O)/C=C/c2ccccc2)c([N+](=O)[O-])c1,-147*
COc1ccc(/C=C2/SC(=S)N(CC(=O)O)C2=O)cc1OCc1ccc(Cl)cc1,-132*
CCOC(=O)c1cnc2c(ccc3ccccc32)c1NCCCN(C)C,-358*
CCOC(=O)c1ccc(NC(=O)c2cc3c(s2)CCC3)cc1,-154*
COc1ccc(OCc2cc(C(=O)N3CCCN(C(C)=O)CC3)no2)c(Cl)c1,-75*
Cc1cccc(/N=C/c2c(O)[nH]c3ccccc23)n1,-211*
N#Cc1ccc(-c2cccnc2)nc1SCC(=O)Nc1sc2c(c1C#N)CCC2,-88*
Cc1cc(C)c(S(=O)(=O)Nc2cc(SCC(=O)O)c(O)c3ccccc23)cc1C,67
SMILES,aSyn UTR act
Cc1ccc(-n2[nH]c(=O)c(-c3ccccn3)c2C)cc1,97
Cc1ccnc(Nc2nc(-c3c(C)nc4sccn34)cs2)c1,-103*
COc1cccc2sc(N3CCN(C(=O)c4ccc([N+](=O)[O-])o4)CC3)nc12,-110*
CCOC(=O)N1CCC(Nc2ncnc3c2cnn3-c2ccc(Cl)cc2)CC1,-133*
COCCCNC(=S)NNC(=S)Nc1ccccc1,-65*
O=C(Oc1ccc(-c2ccccc2)cc1)N1CCCCC1,-169*
O=C(Nc1ccc2[nH]ncc2c1)c1ccc(F)cc1,-90*
O=C(CCCOc1ccccc1)N1CCCc2ccccc21,-73*
